From PubChem BioAssay (NCATS)
Records with an inconclusive call do not appear. The source made the active and inactive calls. Calls come from the whole dose curve; as a rule, active = well fitted curve in the direction sought with a large enough effect; inconclusive = small, poorly fitted or top-dose-only effect, or another doubt; inactive = no such curve, though single readings can be large; an effect the other way counts as inactive or inconclusive.

Assays:
[1] = target: Metallo-beta-lactamase type 2 (Klebsiella pneumoniae) (UniProt C7C422); assay: qHTS to identify inhibitors of the New Delhi Metallo-beta-lactamase (NDM): assay validation screen against the NCATS LOPAC Collection (AID 1794843); note: series mostly up to about 38 µM
Sequence of Metallo-beta-lactamase type 2 (Klebsiella pneumoniae) (C7C422 whole entry, looked up): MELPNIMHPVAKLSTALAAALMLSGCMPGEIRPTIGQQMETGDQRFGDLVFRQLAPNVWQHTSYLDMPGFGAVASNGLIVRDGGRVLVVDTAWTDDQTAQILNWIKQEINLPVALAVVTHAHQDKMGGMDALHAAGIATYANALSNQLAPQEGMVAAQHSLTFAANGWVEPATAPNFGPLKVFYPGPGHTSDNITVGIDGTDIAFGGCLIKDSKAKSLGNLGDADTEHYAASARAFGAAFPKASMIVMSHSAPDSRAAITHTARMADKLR
Procedure, shortened: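 Absorbance at 485 nm from nitrocefin turnover (50 uM solution added), read at plateau, gives the read-out. Compounds in DMSO were incubated first with 2 nM final NDM-1 in pH 7.0 HEPES buffer containing 1 uM ZnSO4 and 0.01% Tween20.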

[2] = target: Glutathione peroxidase 1 (Homo sapiens) (UniProt P07203); assay: Primary qHTS Assay for Inhibitors of Recombinant Selenoprotein Glutathione Peroxidase 1 (GPX1) (AID 1845191); note: nearly all actives have a fitted effect of over 65% in size
Sequence of Glutathione peroxidase 1 (Homo sapiens) (P07203 whole entry, looked up): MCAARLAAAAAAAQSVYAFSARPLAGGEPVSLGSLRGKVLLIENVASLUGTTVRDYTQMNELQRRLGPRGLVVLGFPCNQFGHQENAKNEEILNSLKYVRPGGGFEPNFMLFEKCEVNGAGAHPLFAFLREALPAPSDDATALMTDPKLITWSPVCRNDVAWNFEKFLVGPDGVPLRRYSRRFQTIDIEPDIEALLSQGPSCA
Procedure, shortened: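 NADPH consumption tracked by fluorescence at 340/450 nm between t=0 and t=15 min, room temperature. Final mix: 10 nM GPX1, 100 nM glutathione reductase, 1 mM GSH, 0.5 mM NADPH, 0.5 mM cumene hydroperoxide, 0.01% BSA; 30 min compound–enzyme preincubation.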

[3] = target: Phospholipid hydroperoxide glutathione peroxidase GPX4 (Homo sapiens) (UniProt P36969); assay: Primary qHTS Assay for Inhibitors of Recombinant Selenoprotein Glutathione Peroxidase 4 (GPX4) (AID 1845192); note: nearly all actives have a fitted effect of over 65% in size
Sequence of Phospholipid hydroperoxide glutathione peroxidase GPX4 (Homo sapiens) (P36969 whole entry, looked up): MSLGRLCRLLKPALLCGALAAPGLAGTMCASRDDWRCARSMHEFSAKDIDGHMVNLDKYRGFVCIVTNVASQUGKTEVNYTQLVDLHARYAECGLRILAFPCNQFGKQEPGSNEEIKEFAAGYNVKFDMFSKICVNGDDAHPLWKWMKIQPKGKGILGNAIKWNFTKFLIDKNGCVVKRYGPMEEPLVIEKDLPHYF
Procedure, shortened: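 NADPH consumption followed by fluorescence at 340/450 nm, t=0 and after 15 min at room temperature. Reaction started with cumene hydroperoxide (0.5 mM final) after 30 min compound–GPX4 preincubation; final 200 nM GPX4, 100 nM GR, 1 mM GSH, 0.5 mM NADPH.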

[4] = Quantitative High-Throughput drug screen in 47 multiple myeloma cell lines against the NCATS MIPE library collection: FR4_PLB cell viability assay (AID 1918924; note: nearly all actives have a fitted effect of over 35% in size; note: potency is the fitted concentration of half-maximal effect)
Procedure, shortened: (§1)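 Approved and investigational drugs from MIPE 4.0 were added by pin tool to 500 cells per well. After 48 hours at 37C, ATP-based CellTiter-Glo luminescence indicated remaining viability.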

[5] = Quantitative High-Throughput drug screen in 47 multiple myeloma cell lines against the NCATS MIPE library collection: Delta47_JCRB cell viability assay (AID 1918925; note: nearly all actives have a fitted effect of over 45% in size; note: potency is the fitted concentration of half-maximal effect)
Procedure, shortened: as §1

[6] = target: Luciferin 4-monooxygenase (Photinus pyralis) (UniProt P08659); assay: Primary firefly luciferase (FLuc) qHTS assay for identification of artifact compounds. (AID 1845220); details: outcome: dose series up to 54.1 µM unless noted; note: series mostly up to about 54 µM; nearly all actives have a fitted effect of over 60% in size
Procedure, shortened: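 FLuc 10 nM; luciferin 10 uM; ATP 10 uM; Tris-acetate pH 7.6, Mg-acetate 10 mM; 15 min RT preincubation; 5 min reaction; luminescence.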

[7] = Primary fluorescence-based thiol-reactive (MSTI) qHTS assay for identification of artifact compounds. (AID 1845221);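 note: series mostly up to about 54 µM; thiol-reactive compounds lower the probe fluorescence signal; nearly all actives have a fitted effect of over 65% in size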
Procedure, shortened: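 In PBS pH 7.4 with 2% DMSO, each compound met 4 uM MSTI for one hour at ambient temperature, shielded from light, before fluorescence detection.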

[8] = tested on: Nanoluciferase (engineered Oplophorus gracilirostris luciferase); assay: Primary Nanoluciferase (NLuc) qHTS assay for identification of artifact compounds. (AID 1845222);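 note: NLuc secreted into diluted conditioned medium of S16 cells; series mostly up to about 54 µM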
Procedure, shortened: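 NLuc from S16 cell medium (1:55) plus test compounds, 15 min, room temperature. Luminescence after Nano-Glo (1:100) addition, 5 min.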

[9] = Primary redox qHTS assay for identification of artifact compounds. (AID 1845223)
Procedure, shortened: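 Redox-cycling detection via DTT (250 uM final) oxidation coupled to Amplex Red (25 uM)/HRP (250 mU/mL) in HBSS. 15 min preincubation plus 30 min after DTT, room temperature. Ex/Em 525/598 nm; 4-parameter Hill fit against DMSO and 10 uM DA3003.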

Measured: Potency

CCCCc1ccc(C(=O)O)nc1
inactive: [1] | [2] | [3]

CN1C2CCC1CC(OC(=O)c1cc(Cl)cc(Cl)c1)C2 (centres undefined)
inactive: [1] | [2] | [3]

NCCc1c[nH]c2ccccc12
inactive: [1] | [2] | [3]

CN[C@@H]1C[C@@H](c2ccc(Cl)c(Cl)c2)c2ccccc21
inactive: [1] | [2] | [3]

O=C(Cc1ccc(Cl)c(Cl)c1)N1CCCCC1CN1CCCC1 (centres undefined)
inactive: [1] | [2] | [3]

NC1CCc2cc(O)c(O)cc2C1 (centres undefined)
inactive: [1] | [2] | [3]

C[C@@H]1O[C@H](C[N+](C)(C)C)C[C@H]1O
inactive: [1] | [2] | [3]

CC(C)Oc1cccnc1N(C)C1CCN(Cc2ccccc2)CC1
inactive: [1] | [2] | [3]

c1ccc(C2(c3ccccc3)CC2C2=NCCN2)cc1 (centres undefined)
inactive: [1] | [2] | [3]

C#CCOC(=O)C1=CCCN(C)C1
inactive: [1] | [2] | [3]

NC(N)=NOCCC(N)C(=O)O (centres undefined)
inactive: [1] | [2] | [3]

CC(C)NC(C)Cc1ccc(I)cc1 (centres undefined)
inactive: [1] | [2] | [3]

NC(=NCCC[C@H](N)C(=O)O)N[N+](=O)[O-]
inactive: [1] | [2] | [3]

NCCc1c[nH]c2ccc(O)cc12
inactive: [1] | [2] | [3]

NC(CCP(=O)(O)O)C(=O)O (centres undefined)
inactive: [1] | [2] | [3]

C[C@]12CCC3C(CC[C@H]4C[C@H](O)CC[C@]34C)C1CC[C@@H]2C(=O)CO (some centres undefined)
inactive: [1] | [2] | [3]

Clc1cnc(Oc2ccc(Oc3ncc(Cl)cc3Cl)cc2)c(Cl)c1
inactive: [1] | [2] | [3]

COc1cc(C(O)CN)ccc1O (centres undefined)
inactive: [1] | [2] | [3]

CC(=O)[C@H]1CCC2C3CC[C@H]4C[C@H](O)CC[C@]4(C)C3CC[C@@]21C (some centres undefined)
inactive: [1] | [2] | [3]

C=CCN1CC[C@]23CCCCC2[C@H]1Cc1ccc(O)cc13 (some centres undefined)
inactive: [1] | [2] | [3]

Cc1nccc2c1[nH]c1ccccc12
inactive: [1] | [2]

C[N+](C)(C)CC(=O)O
inactive: [1] | [2] | [3]

C[N+]1(C)C2CCC1CC(OC(=O)C(CO)c1ccccc1)C2 (centres undefined)
inactive: [1] | [2] | [3]

CCCN(CCC)[C@@H]1CCc2ccc(O)cc2C1
inactive: [1] | [2] | [3]

O=C1CCCN1CC#CCN1CCCC1
inactive: [1] | [2] | [3]

NCc1cc(=O)[nH]o1
inactive: [1] | [2] | [3]

C[C@@H](N)Cc1cnc[nH]1
inactive: [1] | [2] | [3]

c1ccc2sc(C3(N4CCCCC4)CCCCC3)cc2c1
inactive: [1] | [2] | [3]

Cn1cnc(CCN)c1
inactive: [1] | [2] | [3]

NC(=O)CN1CC(O)CC1=O (centres undefined)
inactive: [1] | [2] | [3]

CCCN1CCC[C@H](c2cccc(O)c2)C1
inactive: [1] | [2] | [3]

CNCCc1ccc(O)c(O)c1
inactive: [1] | [2] | [3]

CC(Cc1ccc(O)cc1)NCC(O)c1cc(O)cc(O)c1 (centres undefined)
inactive: [1] | [2] | [3]

CCCN1CCO[C@@H]2c3cc(O)ccc3OC[C@H]21
inactive: [1] | [2] | [3]

c1ccc(CCCN2CCN(CCOC(c3ccccc3)c3ccccc3)CC2)cc1
active: [4] 23.5 µM | [5] 16.6 µM
inactive: [1] | [2] | [3]

S=C(NC1CCCCC1)N1CCC(c2cnc[nH]2)CC1
inactive: [1] | [2] | [3] | [6] | [7] | [8] | [9]

O=C(O)CC[N+](=O)[O-]
inactive: [1] | [2] | [3]

CC1=NN=C(c2ccc(N)cc2)c2cc3c(cc2C1)OCO3
inactive: [1] | [2] | [3] | [4] | [5]

O=[N+]([O-])/N=C1\NCCN1Cc1ccc(Cl)nc1
inactive: [2] | [3]

CCCN(CCC)C1CCc2ccc(O)cc2C1 (centres undefined)
inactive: [1] | [2] | [3]

NC(CP(=O)(O)O)C(=O)O (centres undefined)
inactive: [2] | [3]

O=S(=O)(CC1CS1)c1ccc(Oc2ccccc2)cc1 (centres undefined)
inactive: [2] | [3]

C=CCC1=C(C)C(OC(=O)C2C(C=C(C)C)C2(C)C)CC1=O (centres undefined)
inactive: [2] | [3]

O=C(O)Cc1cnc[nH]1
inactive: [2] | [3]

O=C(O)[C@@H]1CCN1
inactive: [2] | [3]

CS(=N)(=O)CC[C@H](N)C(=O)O (some centres undefined)
inactive: [1] | [2] | [3]

NC1CC1c1ccccc1 (centres undefined)
inactive: [1] | [2] | [3] | [4] | [5]
